# mTORC1 inh: inhibitors of mTORC1 signaling in Tsc2-/- p53-/- MEF cells | Tsc2-/- p53-/- MEF, phospho-rpS6 immunofluorescence/PI, 24 h | Potency, µM (doses to about 38.3 µM), inactives show at the highest dose activity change, negative = inhibition, most hits filed as inhibitors | hit rate 0.78% among 44,000 | AID 493208;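 note: potency is the fitted concentration of half-maximal effect; plate controls were DMSO for no effect and rapamycin for full effect; nearly all actives have a fitted effect of over 50% in size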
#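 Tsc2-/-, p53-/- MEFs (empty-vector stable line) in DMEM + 10% FBS were treated with compounds 24 h at 37 degree Celsius, fixed, and immunostained for phospho-rpS6 (Alexa-488) with propidium iodide counterstain. Laser-scanning cytometry gave % positive cells, normalized against 7.5 nM rapamycin and DMSO.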
# p53null 39C tox: p53 null cell cytotoxicity, nonpermissive temperature; H1299 p53-null (neo) cells, 39C, ATPlite viability, 24 h; Potency, µM (highest dose often 46.1 µM), without a hit: at the highest dose activity, negative = cell killing, usual class: cytotoxic; hit rate 0.97% among 55,000; AID 904;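 note: potency is the fitted concentration of half-maximal effect; 0% = DMSO only and -100% = full killing by 100 µM tamoxifen; nearly all actives have a fitted effect of over 50% in size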
#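 Luminescent ATP signal reported cell survival after H1299 lines (neo, p53 null; or p53 A138V) received up to 46 uM compound and 24 hr incubation at 39C.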
# PMP22 txn prim: PMP22 gene transcription modulation | Potency, µM (titrated, usually from 57.5 µM), inactives show at the top dose activity change, negative = inhibition, actives largely listed as inhibitors | hit rate 2% among 43,000 | S16 Pmp22-F2sN Schwann cells, FLuc/NLuc coincidence luminescence, 24 h; active = clear falling dose curves in both reporters; inconclusive = both reporters move, but less clearly or upward; inactive = either reporter flat; the % is the NLuc reporter signal; note: potency is the fitted concentration of half-maximal effect; % is set by controls: 0 for no effect and ±100 for the full control effect
#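 S16 Schwann cells carrying FLuc/NLuc coincidence reporter in the Pmp22 3' UTR treated with compound 24 h at 37C; FLuc then NLuc luminescence read sequentially by dual-luciferase reagents.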
# S16 F2sN tox: cytotoxicity in S16 Pmp22-F2sN Schwann cells; AID 1508642; S16 Pmp22-F2sN Schwann cells viability, CellTiter-Glo, 24 h; hit rate 0.48% among 43,000; Potency, µM (titrated, usually from 57.5 µM), without a hit: at the top dose activity change, negative = cytotoxicity, actives largely listed as cytotoxic; note: potency is the fitted concentration of half-maximal effect; % is set by controls: 0 for no effect and ±100 for the full control effect; nearly all actives have a fitted effect of over 65% in size
#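 Viability was measured by CellTiter-Glo luminescence (15 min, room temperature). This followed 24 h at 37 °C of compound exposure (23 nL pin transfer) in S16 Pmp22-F2sN Schwann cells, 500-1,000 per well.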
# p53null 32C tox: kills p53 null cells at the permissive temperature; hit rate 0.62% among 55,000; Potency, µM (highest dose often 46.1 µM), for the others: top-dose activity change, negative = cytotoxicity, hits mostly cytotoxic; H1299-neo p53 null cells, ATP luminescence, 24 h, 32C;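 note: potency is the fitted concentration of half-maximal effect; 0% = DMSO only and -100% = full killing by 100 µM tamoxifen; nearly all actives have a fitted effect of over 55% in size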
#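 Luminescent ATP readout gave cell viability of p53-null H1299-neo cells after a 24 h compound exposure at the permissive 32C. Titrations ran up to 46 uM, and AC50s were fitted with the standard Hill equation.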
# GALC G270D act: galactocerebrosidase G270D activity enhancement, cell-based; 145M-Twi-hGALC-G270D cells, HMU-beta-Gal fluorescence, 48 h; Potency, µM (series often up to 57.5 µM), usual class: activators; hit rate 0.1% among 45,000; note: potency is the fitted concentration of half-maximal effect; 0% is about no effect; nearly all actives have a fitted effect of over 65% in size
#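 qHTS, 1536-well; 145M-Twi-hGALC-G270D cells (WT line also made) in DMEM/F12 + 10% FBS; compound incubation on live cells; HMU-β-gal 0.1 mM final, pH 5.2, NaTC; carbonate stop; fluorescence increase = enhanced residual activity.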
# NLuc sat counter: counter-screen for PMP22 expression modulators: NanoLuc inhibition, saturating substrate; shares compounds with PMP22 txn prim; Secreted NLuc enzyme (filtered S16 cell medium), Nano-Glo luminescence; Potency, µM (highest dose often 57.5 µM), inactives show top-dose activity change, negative = inhibition, hits mostly inhibitors; hit rate 4% among 690; note: potency is the fitted concentration of half-maximal effect; % is set by controls: 0 for no effect and ±100 for the full control effect
# NLuc Km ctr: counter-screen for PMP22 expression modulators: NanoLuc inhibition at Km; secreted NLuc enzyme, coelenterazine luminescence, Km conditions; hit rate 5% among 690; AID 1508639; Potency, µM (doses to about 57.5 µM), inactives show top-dose activity change, negative = inhibition, usual class: inhibitors; shares compounds with PMP22 txn prim; note: potency is the fitted concentration of half-maximal effect; % is set by controls: 0 for no effect and ±100 for the full control effect
# FLuc counter: inhibits firefly luciferase, PMP22 counter-screen; shares compounds with PMP22 txn prim; 690 tested, under 10 active; Potency, µM (top dose mostly 57.5 µM), inactives show top-dose activity, negative = inhibition, usual class: inhibitors; purified P. pyralis FLuc, luminescence, 10 min; note: % of control where 0% means no effect
# Target sequence (P08659 whole entry, looked up): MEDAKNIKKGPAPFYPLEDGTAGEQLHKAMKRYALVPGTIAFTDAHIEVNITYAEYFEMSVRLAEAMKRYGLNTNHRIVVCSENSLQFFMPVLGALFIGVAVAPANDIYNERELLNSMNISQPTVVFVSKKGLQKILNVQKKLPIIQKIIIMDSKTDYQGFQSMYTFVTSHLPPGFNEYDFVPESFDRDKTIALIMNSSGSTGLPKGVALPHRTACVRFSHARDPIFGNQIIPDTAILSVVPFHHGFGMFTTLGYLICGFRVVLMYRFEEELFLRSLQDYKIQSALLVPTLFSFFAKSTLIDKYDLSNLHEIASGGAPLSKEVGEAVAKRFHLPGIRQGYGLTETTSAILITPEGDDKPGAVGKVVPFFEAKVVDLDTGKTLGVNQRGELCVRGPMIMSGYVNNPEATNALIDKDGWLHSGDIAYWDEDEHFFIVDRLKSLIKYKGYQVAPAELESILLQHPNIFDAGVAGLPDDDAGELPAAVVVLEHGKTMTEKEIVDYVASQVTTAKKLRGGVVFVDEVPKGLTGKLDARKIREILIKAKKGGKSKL
# S16 viab conf: confirmation of cytotoxicity in S16 Pmp22-F2sN Schwann cells (luciferase reporters placed in the Pmp22 gene). shares compounds with PMP22 txn prim. hit rate 7% among 690. S16 Schwann cells viability, CellTiter-Glo ATP luminescence, 24 h. Potency, µM (series often up to 57.5 µM), inactives show top-dose activity change, negative = viability loss, hits mostly cytotoxic. AID 1508641; note: potency is the fitted concentration of half-maximal effect; % is set by controls: 0 for no effect and ±100 for the full control effect
# PMP22 txn conf: confirmation of modulators of PMP22 gene transcription in S16 cells; Potency, µM (doses to about 57.5 µM), inactives show top-dose activity change, negative = inhibition, actives largely listed as inhibitors; AID 1508646; shares compounds with PMP22 txn prim; S16 Schwann cells Pmp22-F2sN, dual luciferase, 24 h; hit rate 22% among 690; active = clear falling dose curves in both reporters; inconclusive = both reporters move, but less clearly or upward; inactive = either reporter flat; the % is the FLuc reporter signal; note: potency is the fitted concentration of half-maximal effect
# PMP22 HiBiT cnf: rat PMP22 protein level modulation, confirmatory; shares compounds with PMP22 txn prim; Potency, µM (series often up to 27.9 µM), without a hit: at the highest dose activity change, negative = inhibition, actives largely listed as inhibitors; AID 1508647; 95 tested, under 10 active; S16 Schwann cells Pmp22-HiBiT, luminescence, 48 h
# Target sequence (P25094 whole entry, looked up): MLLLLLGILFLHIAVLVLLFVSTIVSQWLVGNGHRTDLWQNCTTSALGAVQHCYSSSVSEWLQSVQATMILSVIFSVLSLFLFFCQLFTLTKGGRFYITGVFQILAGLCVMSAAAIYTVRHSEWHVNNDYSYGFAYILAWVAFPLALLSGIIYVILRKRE
# The depositor's hits bear a star; i = inactive; u = inconclusive; x = no result given; [ ] = remark or other dose. The list is not random: actives were taken first. Their share in the collection is about 3%. Unless noted, calls come from the whole dose curve; as a rule, active = well fitted curve in the direction sought with a large enough effect; inconclusive = small, poorly fitted or top-dose-only effect, or another doubt; inactive = no such curve, though single readings can be large; an effect the other way counts as inactive or inconclusive.
SMILES,mTORC1 inh,p53null 39C tox,PMP22 txn prim,S16 F2sN tox,p53null 32C tox,GALC G270D act,NLuc sat counter,NLuc Km ctr,FLuc counter,S16 viab conf,PMP22 txn conf,others
O=c1c2oc3ccccc3c2n(Cc2cccc(Cl)c2)c(=O)n1Cc1ccc2c(c1)OCO2,2%,-8%,3%,8%,5%,i,x,x,x,x,x,
CCOc1ccc(C(=O)Nc2cc(-c3nc4ccccc4s3)ccc2OC)cc1,u,-16%,u,-4%,16%[9.22 µM],i,x,x,x,x,x,
Cc1ccc(/C=C/c2onc(C)c2S(=O)(=O)N2CCC(C(=O)NCc3ccc(C)o3)CC2)cc1,-5%,-11%,-4%,7%,-3%,i,x,x,x,x,x,
Cc1cccc(-n2c3nc(=O)[nH]c(=O)c-3cc3c(C)nn(-c4ccccc4)c32)c1C,3%,-5%,-5%,-1%,4%,i,x,x,x,x,x,
Cc1cccc(NC(=O)c2cnn(-c3ccccc3)c2-n2cccc2)c1C,1%,-17%,13µM*,-19%,22%,i,19µM*,15µM*,0%,-21%,-24%,
Cc1c(C(=O)Nc2ccc(F)cc2)oc2ccc(S(=O)(=O)N3CCCCCC3)cc12,-5%,24%,15µM*,-28%,6%,i,-10%,-19%,1%,-8%,-35%,
CCC(=O)Oc1ccc2c(c1)CC[C@@H]1[C@@H]2CC[C@@]2(C)[C@H]1C[C@@H](OC(=O)CC)[C@@H]2OC(=O)CC,x,x,x,x,x,i,x,x,x,x,x,
Cc1ccccc1NC(=O)c1ccc(F)c(S(=O)(=O)N(C)C2CCCCC2)c1,0%,-2%,5µM*,-14%,5%,i,-17%,u,3%,-5%,-27%,
CCS(=O)(=O)c1ncc(Cl)c(C(=O)Nc2c(C(=O)c3ccc(C)cc3)oc3ccccc23)n1,-5%,4%,2.1µM*,u,-4%,i,-7%,u,2%,u,9.3µM*,PMP22 HiBiT cnf=-24%
Cc1ccsc1CN(C(=O)COc1ccc(Br)cc1)C1CCS(=O)(=O)C1 (stereo not drawn),0%,6%,-16%,5%,4%,i,x,x,x,x,x,
CCOc1ccc(-c2oc3ccc(C)cc3c(=O)c2O)cc1,8%,-26%,7%,-2%,-9%,i,x,x,x,x,x,
Cc1ccc2nc(NC(=O)CSc3nccn3-c3ccc(Cl)cc3)sc2c1,u,13%,u,-2%,-13%,i,x,x,x,x,x,
Cc1cccc(CSc2ncc(Cl)c(C(=O)Nc3nnc(C)s3)n2)c1,-2%,-11%,10%,-10%,-3%,i,x,x,x,x,x,
CCc1ccccc1NC(=O)Cn1nc(CC)n2c(cc3sccc32)c1=O,-5%,1%,-42%,5%,-4%,i,-7%,-7%,10%,9%,u,
CC(=O)c1c(C)oc2ccc(N(C(=O)Oc3ccccc3)S(=O)(=O)c3ccc(C(C)(C)C)cc3)cc12,-15%,25%,13µM*,2%,25%,i,-14%,-6%,-2%,-5%,u,
CCCC1=Nc2cc(C(=O)NC3CCCCC3)ccc2Sc2ccc(C)cc21,-3%,12%,0.9µM*,-34%,13%,i,-10%,3%,-8%,1%,2.9µM*,PMP22 HiBiT cnf=u
CCOC(=O)N1CCN(Cc2nc3cc([N+](=O)[O-])ccc3n2C(C)C)CC1,-17%,-9%,u,-17%,-5%,i,-5%,0%,3%,u,-5%,
Cc1ccc(NC(=O)CSc2ncc3c(n2)-c2ccccc2N(C)S3(=O)=O)c(Cl)c1,2%,6%,6.4µM*,15%,-11%,i,u,4%,-3%,-15%,u,
COc1ccc(NC(=O)CCS(=O)(=O)c2nc(-c3cccs3)cc(C(F)(F)F)n2)cc1,u,143%,7.6µM*,u,u,i,-17%,u,-7%,u,12µM*,PMP22 HiBiT cnf=23%
COc1cccc(CN2CCc3nc(N4CCN(C)CC4)ncc3C2)c1,u,8%,-8%,7%,-7%,i,x,x,x,x,x,
CCOc1ccc(C(=O)Nc2ccc3nc(SCCOc4ccccc4)sc3c2)cc1,-4%,-3%,11µM*,10%,-10%,i,-2%,2%,4%,-11%,-40%,
CCOC(=O)c1ccccc1NC(=O)Cn1c(=O)n(Cc2ccccc2)c(=O)c2c(C)c(C)sc21,u,12%,18µM*,-7%,7%,i,-10%,-4%,10%,6%,18%,
CCc1ccc(NC(=O)CSc2nc3ccccc3nc2Cc2ccc(C)cc2)cc1,-1%,-7%,-15%,-12%,-4%,i,x,x,x,x,x,
COc1ccc(-c2nc(S(=O)(=O)c3ccc(Cl)cc3)c(NCc3ccccc3)o2)cc1,-1%,8%,u,u,4%,i,x,x,x,x,x,
COc1ccccc1NC(=O)CSc1nnc(NC(=O)Nc2ccc(C)cc2)s1,-19%,u,u,u,-24%,i,x,x,x,x,x,
COC(=O)c1c(SC)nc2ccccc2c1OCc1ccccc1Cl,4%,-8%,u,-29%,-3%,i,x,x,x,x,x,

# Source: PubChem
